This note sets out measurements from PubChem BioAssay (NCI).

The panel holds about 83,000 compounds, 20% with a hit somewhere; the sample as a whole holds those more often.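 Values shown are percent growth following 48 h exposure of cells in 96-well plates to a single concentration of compound; below 10 was considered active.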 A number with no mark means an inactive call. Calls of active or inactive are those of the source.

The subject of the test is MDA-MB-468 breast. Description: NCI-60 one-dose screen, 48 h (100 = growth as untreated, 0 = no growth, -100 = all killed). The settings on record: 10 µM unless noted.
For the molecule `COc1cccc(C2=NN3C(C2)c2ccccc2OC3c2ccc(/C=C3\SC(=O)NC3=O)cc2)c1` (stereo not given), the growth was 102%.

On to `CC[C@@H](C(=O)[C@@H](C)[C@@H](O)[C@H](C)[C@@H]1O[C@@H]([C@@H](CC)C(=O)O)CC[C@@H]1C)C1O[C@]2(C=CC(=O)[C@]3(CC[C@@](C)([C@H]4CC[C@](O)(CC)[C@H](C)O4)O3)O2)[C@H](C)C[C@@H]1C` (stereo not given in full), for which the growth was 18.9%.

As to `O=S(=O)(NCCCNc1nccc(-c2cn(-c3ccccc3)nc2-c2ccc(Cl)c(O)c2)n1)c1ccccc1`, the growth is 59.7%.

For `C=C(C)[C@@H]1CC[C@]2(CN)CC[C@]3(C)[C@H](CC[C@@H]4[C@@](C)(CCCN)[C@H](C(=C)C)CC[C@]43C)[C@@H]12`, the growth is 84.7%.

`COc1ccc(C(=O)c2sc3nc(C)cc(C)c3c2N)cc1OC`: the growth was 88%.

As to `COC(=O)/C(CCC=C(C)C)=C1\[C@@H](OC(C)=O)C[C@@]2(C)[C@H]1C/C(=N/O)[C@H]1[C@@]3(C)CC/C(=N\O)[C@@H](C)[C@@H]3CC[C@@]12C`, the growth was 96.8%.

As to `NS(=O)(=O)c1ccc(-n2nc(-c3ccccc3)ccc2=O)cc1`, the growth was 104%.

Regarding `N/C(=N\c1nc2ccccc2s1)NC(=O)Nc1cccc(Cl)c1`, the growth is 35.5%.

Turning to `CN1NC(c2ccccc2)NN(C)C1=O`, the growth is 108%.

For `O=c1oc2ccccc2cc1-c1nn(-c2ccccc2)cc1-c1nn[nH]n1`, the growth is 104%.

Regarding `CCCCCCCC[Si](OCC)(OCC)OCC`, the growth was 97.5%.

In the case of `O=C(Cn1cc(CN2CCCCCC2)nn1)Nc1ccc2c(ccn2Cc2ccccc2)c1`, the growth is 74.9%.

With `N#Cc1cccc(F)c1`, the growth was 111%.

`Oc1c(Cl)cc(Cl)cc1/C=N/Nc1nnc(N/N=C/c2cc(Cl)cc(Cl)c2O)c2ccccc12`: the growth is -29.9% (active).

Consider `OC(CCN1CCCC1)(c1ccccc1)C1CCCCC1` (stereo not given), for which the growth is 92%.

With `CC(C)(C)c1nc(-c2ccc(O)c(O)c2)cs1`, the growth is 53.5%.

Regarding `CS(=O)(=O)c1nccc(-c2c(-c3cccc(OCc4ccc(F)cc4)c3)nc3sccn23)n1`, the growth was -63.6% (active).

On to `Cc1ccc(C)c2c1sc1nc3n[nH]c(N)c3c(=N)n12`, for which the growth is 97.1%.

On to `C#C[C@@]1(O)[C@@H](CO)O[C@@H](n2cc(Br)c3c(N)ncnc32)[C@@H]1O`, for which the growth was -45.1% (active).

For `COc1cc(C(=O)c2c(N)ncn2-c2ccccc2)cc(OC)c1OC`, the growth is 76%.

Turning to `O=C(NCCCCCCNC(=O)c1c2c(nc3ccccc13)-c1cccnc1SC2)c1c2c(nc3ccccc13)-c1cccnc1SC2`, the growth is 90.4%.

As for `O=C(CNc1ncco1)Nc1ccc(S(=O)(=O)c2ccc(NC(=O)CNc3ncco3)cc2)cc1`, the growth was -61.7% (active).

Consider `CNCCCNCCCCNCCCN1C(=O)c2ccc3c4c(ccc(c24)C1=O)C(=O)N(CCCNCc1ccccc1OC)C3=O`, for which the growth was 28.6%.

On to `COc1ccc(C2C3=C(COC3=O)N(CCO)c3cc4c(cc32)CCC4)cc1OC` (stereo not given), for which the growth was -17.1% (active).

For `CCCCCn1sc(=O)n(Cc2ccc(CNC(=O)OCc3ccc4c(Cl)cc(Cl)c(O)c4n3)cc2)c1=O`, the growth was 59.8%.

Turning to `COc1cccc(-c2nn(-c3ccccc3)cc2-c2ccnc(NCCCNC(=O)Nc3ccc(Cl)c(Cl)c3)c2)c1`, the growth is -42.9% (active).

Take `Cn1cc(-c2nc(-c3cn(C)c4ncccc34)cs2)c2cc(F)ccc21`: the growth was -8.46% (active).

As for `C=C(C)[C@H]1CC/C(C)=C/CC[C@]2(C)O[C@H]2CC/C(C=O)=C\C1O` (stereo not given in full), the growth was 126%.

With `O=C(/C=C\c1ccccc1Cl)c1ccccc1`, the growth is 87.5%.

Turning to `CCOC(=O)c1c(C)oc2ncnc(Nc3ccc(C(=O)NCCc4ccccc4)cc3)c12`, the growth was 90.7%.

Consider `Cc1ccc(/C=C/C(=O)c2ccc(NC(=O)CSc3nc4c([nH]3)c(=O)n(C)c(=O)n4C)cc2)c(C)c1`, for which the growth was 34.1%.

`N/C(=N\OC(=O)c1ccccc1)C(C(=O)NOC(=O)c1ccccc1)C1CCCCC1` (stereo not given): the growth is 80.8%.

On to `CN(C)Cc1cn(-c2ncc(-c3ccc(C(F)(F)F)cc3)c(NC3CCCCCC3)n2)nn1`, for which the growth is 82.9%.

As for `COc1ccc(C(=O)/C=C/c2cc(-c3ccc4c(c3)OCO4)n[nH]2)cc1OC`, the growth is 28.2%.

`COc1cc2c(cc1OC)C(=O)/C(=C/c1cc(-c3ccc4c(c3)OCO4)n[nH]1)C2`: the growth was -26.4% (active).

Consider `O=C(c1ccccc1)C(Sc1ccccc1)c1ccccc1` (stereo not given), for which the growth was 88.7%.

With `COc1cc(Cn2cc3c(c2)-c2onc(CO)c2CC3)cc(OC)c1OC`, the growth was 81.6%.

Turning to `O=C(Nc1cc(-c2cccnc2)nc(NCCCN2CCOCC2)n1)c1cc(Br)cc(C(F)(F)F)c1`, the growth was 52.8%.

As to `CN1CCN(c2ccc3nc(/N=C/c4ccc5sc(-c6ccc([N+](=O)[O-])cc6)nc5c4)sc3c2)CC1`, the growth was 109%.

As for `Cc1nc2cc(Nc3nc(Cl)nc(Nc4ccc(F)cc4)n3)ccc2n1Cc1ccccc1`, the growth was 76.2%.
